The values that follow come from PubChem BioAssay (Tox21).

Values joined by “and” are separate entries in the source; they are usually repeats but may differ in a detail not shown here. Identical values can stand only once. Results filed as inconclusive are left out. Some compounds were tested as several samples or in several runs, with calls that do not always agree. Active and inactive are the calls of the source. Unless noted, the call rests on the fitted dose curve; in most records, active means well fitted curve in the direction sought with a large enough effect in the repeat runs; inconclusive means weak or mixed curves; inactive means no such curve, though single readings can be large; an effect the other way counts as inactive or inconclusive.

In test [1] the target is Progesterone receptor (Homo sapiens) (UniProt P06401). In words: qHTS assay to identify small molecule agonists of the progesterone receptor (PR) signaling pathway (AID 1346784; calls by dose curve; further: nearly all actives have a fitted effect of over 30% in size). The method in brief:
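Reporter assay, GripTite PR-UAS-bla HEK 293T cells: 16 hr exposure to DMSO-dissolved compounds at 37C, 5% CO2, in steroid-depleted (2% charcoal-stripped FBS) medium; beta-lactamase measured by FRET fluorescence.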
In general terms: Quantitative high-throughput screening tests each substance at several concentrations.

For test [2] the target is unchanged. As to the kind of experiment: qHTS assay to identify small molecule antagonists of the progesterone receptor (PR) signaling pathway (AID 1346795; active means well fitted inhibition curve with a large enough effect in the signal ratio in the repeat runs, not every such curve was filed as active; the % refers to the signal ratio). The method in brief:
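Stimulus R5020 at 1 nM final; cells HEK293T PR-UAS-bla; medium with 2% charcoal-stripped FBS; compound exposure 16 hr at 37C, 5% CO2; detection by FRET beta-lactamase substrate, 2 hr, room temperature.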

Test [3] can be described thus: qHTS assay to identify small molecule antagonists of the progesterone receptor (PR) signaling pathway - cell viability counter screen (AID 1346798). Further: series mostly up to about 92 µM; nearly all actives have a fitted effect of over 50% in size. Put shortly: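 In the same plates used for the beta-lactamase readout, cell viability of compound- and R5020-treated PR-UAS-bla HEK293T cells (16 hr, 37C) was assessed by CellTiter-Glo luminescence.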
Test [4] can be described thus: qHTS assay to identify small molecule agonists of the progesterone receptor (PR) signaling pathway - cell viability counter screen (AID 1346799; calls by dose curve; further: nearly all actives have a fitted effect of over 45% in size). The method in brief:
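Multiplexed viability read: CellTiter-Glo luminescence, 30 min RT, following LiveBLAzer FRET measurement on PR-UAS-bla HEK293T cells exposed to compounds 16 hr.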

Test [5] can be described thus: qHTS assay to identify small molecule antagonists of the TGF-beta/Smad signaling pathway - cell viability counter screen (AID 1346824). Further: nearly all actives have a fitted effect of over 50% in size. Put shortly: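 SBE-bla HEK 293T cells, incubated overnight, then compound plus 0.25 ng/mL TGF-beta1 (stock added) for 5 hr at 37 C. Viability was read in the same wells by CellTiter-Glo luminescence after 30 min at room temperature.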

A short description of test [6]: qHTS assay to identify small molecule agonists of the TGF-beta/Smad signaling pathway - cell viability counter screen (AID 1346829). Further: top concentration of the series differs between compounds; nearly all actives have a fitted effect of over 45% in size. Put shortly:
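Here the cytotoxicity of library compounds is measured in SBE-bla HEK 293T cells treated for 5 hr, using CellTiter-Glo added to wells already read for the beta-lactamase reporter.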

Test [7] can be described thus: qHTS assay to identify small molecule agonists of the TGF-beta/Smad signaling pathway (AID 1346859; active means well fitted activation curve with a large enough effect in the signal ratio in the repeat runs, not every such curve was filed as active; the % refers to the signal ratio; further: series mostly up to about 77 µM). The method in brief: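 Screening used HEK 293T SBE-bla cells at 4,000/well. Test agents: 5 hr, 37 C. Detection: FRET substrate, 2 hr RT, then excitation 405 nm with emissions at 460 and 530 nm.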
For test [8], the target named is Thyrotropin-releasing hormone receptor (Homo sapiens) (UniProt P34981). As to the kind of experiment: qHTS assay to identify small molecule antagonists of the thyrotropin-releasing hormone receptor (TRHR) signaling pathway (AID 1346877; active means well fitted inhibition curve with a large enough effect in the repeat runs, not every such curve was filed as active; further: series mostly up to about 51 µM). Put shortly:
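TRHR-expressing HEK293 cells were seeded, cultured 18 h at 37 °C, then loaded with calcium dye for 2 h. Compounds were pre-incubated 5 min at room temperature before 1 nM TRH (final) was added, and kinetic fluorescence was recorded for 3 min.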

For test [9] the target is unchanged. In words: qHTS assay to identify small molecule agonists of the thyrotropin-releasing hormone receptor (TRHR) signaling pathway (AID 1346891; calls by dose curve; further: series mostly up to about 58 µM). The method in brief: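 Readout was intracellular calcium fluorescence in TRHR-Hek293 cells. Cells were incubated 18 h, dye-loaded 2 h at 37 °C, and treated with compound in agonist mode.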
Test [10] in a line: Human pregnane X receptor (PXR) small molecule agonists, qHTS cell viability counter screen (AID 1346977). Further: nearly all actives have a fitted effect of over 50% in size. The method in brief:
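In each well, the PXR reporter HepG2 line was checked for viability: CellTiter-Fluor reagent added 23hr post-dosing, fluorescence read after 1hr incubation at 37C.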

The nature of test [11]: Caspase-3/7 induction in HepG2 cells by small molecules, qHTS assay (AID 1346978). Further: nearly all actives have a fitted effect of over 15% in size. Put shortly: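 Wild-type HepG2 cells, 2,000/well, settled 5 hr at 37 C and 5% CO2, then compound-treated for 17 hr; caspase-3/7 activity read by luminescent Caspase-Glo 3/7 after 30 min at room temperature.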
The nature of test [12]: Caspase-3/7 induction in CHO-K1 cells by small molecules, qHTS cell viability counter screen (AID 1346979). Further: nearly all actives have a fitted effect of over 35% in size. Put shortly:
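Following a 5hr settling period, CHO-K1 cells at 1,500 per well received DMSO-dissolved compounds. Cell viability was quantified 16hr later by CellTiter-Fluor fluorescence, measured after 1hr with reagent at 37C.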

Test [13] in a line: Caspase-3/7 induction in HepG2 cells by small molecules, qHTS cell viability counter screen (AID 1346981). Further: series mostly up to about 92 µM; nearly all actives have a fitted effect of over 30% in size. Put shortly:
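Wild-type HepG2 cells (2,000/well) were allowed to settle for 5 hr at 37 C, 5% CO2, then dosed with compounds in DMSO by pin transfer. After 16 hr at 37 C, CellTiter-Fluor was added and fluorescence read 1 hr later.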

In test [14] the target is Nuclear receptor subfamily 1 group I member 2 (Homo sapiens) (UniProt O75469). In words: Human pregnane X receptor (PXR) small molecule agonists, qHTS assay (AID 1346982). Further: nearly all actives have a fitted effect of over 35% in size. Further: potency means the concentration at half of the fitted maximal effect. Put shortly:
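PXR-Luc HepG2 cells (CYP3A4 promoter-driven luciferase) were seeded in medium with 5% charcoal-stripped FBS, left 5 hr at 37 C, then exposed to compounds in DMSO for 24 hr. Luminescence was read after ONE-Glo addition.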

The target in test [15] is Cytochrome P450 2D6 (Homo sapiens) (UniProt P10635). As to the kind of experiment: Cytochrome P450 Family 2 Subfamily D Member 6 (CYP2D6) small molecule antagonists: luciferase reporter qHTS assay (AID 1671196). Further: nearly all actives have a fitted effect of over 50% in size. Further: potency means the concentration at half of the fitted maximal effect. The method in brief:
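CYP2D6 enzyme–substrate mix was held with compound for 10 min at room temperature, then NADPH regeneration solution was added and the reaction ran 1 h at room temperature. Luciferin product was detected by luminescence after 20 min with detection reagent.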
(In general: Reporter assays use an easily measured gene product as a stand-in for the process of interest.)

For test [16], the target named is Cytochrome P450 2C19 (Homo sapiens) (UniProt P33261). In words: Cytochrome P450 Family 2 Subfamily C Member 19 (CYP2C19) small molecule antagonists: luciferase reporter qHTS assay (AID 1671197). Further: nearly all actives have a fitted effect of over 65% in size. Further: potency means the concentration at half of the fitted maximal effect. Put shortly:
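Light output is proportional to CYP2C19 activity: proluciferin substrate is converted to luciferin, then detected by a luciferin detection reagent that also stops the 1 h, 37C NADPH-driven reaction. Ketoconazole serves as positive control.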

Test [17] has as its target Cytochrome P450 2C9 (Homo sapiens) (UniProt P11712). As to the kind of experiment: Cytochrome P450 Family 2 Subfamily C Member 9 (CYP2C9) small molecule antagonists: luciferase reporter qHTS assay (AID 1671198). Further: nearly all actives have a fitted effect of over 50% in size. Further: potency means the concentration at half of the fitted maximal effect. Put shortly: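 P450-Glo proluciferin substrate with CYP2C9 enzyme; 10 min RT preincubation, then NADPH regeneration 1 h at 37C; luciferin detection reagent 20 min RT, luminescence in relative luminescence units.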

The nature of test [18]: Caspase-3/7 induction in CHO-K1 cells by small molecules, qHTS assay (AID 1346980). Further: nearly all actives have a fitted effect of over 15% in size. Put shortly:
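Wild-type CHO-K1 cells exposed to compounds for 17hr at 37 C, 5% CO2. Caspase-3/7 activity then measured by Caspase-Glo 3/7 luminescence after 30min at room temperature.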

For test [19], the target named is Nuclear receptor subfamily 1 group I member 2 (Homo sapiens) (UniProt O75469). As to the kind of experiment: CYP3A4 induction through human pregnane X receptor (PXR) by small molecules, qHTS assay (AID 1346984). Further: nearly all actives have a fitted effect of over 40% in size. Put shortly: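 DPX-2 cells (HepG2 co-transfected with PXR and CYP3A4 promoter-luciferase) treated with compounds 24 h at 37C; luciferin-IPA CYP3A4 substrate 3uM final added for 3 h, then One-Glo; luminescence read. qHTS format.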

Test [20] shares this target. In words: Human pregnane X receptor (PXR) activation by small molecules, qHTS assay (AID 1346985). Further: nearly all actives have a fitted effect of over 40% in size. The method in brief: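 DPX-2 cells (HepG2 co-transfected with a PXR response element and a CYP3A4-promoter luciferase construct) were seeded at 2,000 per well, rested 5 hr at 37C, then exposed to DMSO-dissolved compounds for 24 hr. Activation was read as luciferase luminescence.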

Progesterone receptor (Homo sapiens), sequence (P06401 whole entry, looked up): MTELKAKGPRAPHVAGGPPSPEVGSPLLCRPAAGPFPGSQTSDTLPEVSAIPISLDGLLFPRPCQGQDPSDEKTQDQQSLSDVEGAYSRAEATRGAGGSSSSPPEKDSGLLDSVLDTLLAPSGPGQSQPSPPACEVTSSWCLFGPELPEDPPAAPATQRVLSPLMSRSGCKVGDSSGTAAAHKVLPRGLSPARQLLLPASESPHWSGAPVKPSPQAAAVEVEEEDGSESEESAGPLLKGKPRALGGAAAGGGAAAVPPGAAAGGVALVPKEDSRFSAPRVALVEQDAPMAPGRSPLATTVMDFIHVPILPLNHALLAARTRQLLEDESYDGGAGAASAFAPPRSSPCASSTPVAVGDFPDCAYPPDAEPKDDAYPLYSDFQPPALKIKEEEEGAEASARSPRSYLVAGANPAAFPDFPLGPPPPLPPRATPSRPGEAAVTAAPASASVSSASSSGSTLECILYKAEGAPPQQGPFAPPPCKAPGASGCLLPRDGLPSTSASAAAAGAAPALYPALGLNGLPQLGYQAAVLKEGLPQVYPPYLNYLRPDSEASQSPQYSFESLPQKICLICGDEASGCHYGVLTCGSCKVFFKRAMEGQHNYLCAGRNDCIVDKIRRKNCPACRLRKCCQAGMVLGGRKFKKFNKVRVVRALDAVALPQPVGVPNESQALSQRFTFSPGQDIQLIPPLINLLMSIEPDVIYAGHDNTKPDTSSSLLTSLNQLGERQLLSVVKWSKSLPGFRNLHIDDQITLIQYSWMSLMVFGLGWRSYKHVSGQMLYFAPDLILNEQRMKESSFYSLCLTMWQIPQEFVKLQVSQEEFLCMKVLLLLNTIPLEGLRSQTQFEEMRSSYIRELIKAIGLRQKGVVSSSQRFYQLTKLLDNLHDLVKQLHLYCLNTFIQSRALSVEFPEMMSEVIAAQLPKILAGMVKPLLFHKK
Cytochrome P450 2C19 (Homo sapiens), sequence (P33261 whole entry, looked up): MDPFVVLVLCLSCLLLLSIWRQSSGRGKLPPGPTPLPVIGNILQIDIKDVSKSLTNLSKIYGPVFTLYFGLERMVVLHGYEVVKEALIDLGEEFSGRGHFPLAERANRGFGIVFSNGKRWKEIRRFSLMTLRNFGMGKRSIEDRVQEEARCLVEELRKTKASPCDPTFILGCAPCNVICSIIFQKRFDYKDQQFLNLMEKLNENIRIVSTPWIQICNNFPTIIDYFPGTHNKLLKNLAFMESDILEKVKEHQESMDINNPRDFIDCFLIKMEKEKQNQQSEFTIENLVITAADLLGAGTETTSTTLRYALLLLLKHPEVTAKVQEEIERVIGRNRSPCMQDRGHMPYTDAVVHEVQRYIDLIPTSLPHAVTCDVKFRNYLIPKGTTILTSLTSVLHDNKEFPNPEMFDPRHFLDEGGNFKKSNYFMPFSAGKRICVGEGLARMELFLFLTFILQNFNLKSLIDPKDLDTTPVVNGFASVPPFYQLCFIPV
Cytochrome P450 2D6 (Homo sapiens), sequence (P10635 whole entry, looked up): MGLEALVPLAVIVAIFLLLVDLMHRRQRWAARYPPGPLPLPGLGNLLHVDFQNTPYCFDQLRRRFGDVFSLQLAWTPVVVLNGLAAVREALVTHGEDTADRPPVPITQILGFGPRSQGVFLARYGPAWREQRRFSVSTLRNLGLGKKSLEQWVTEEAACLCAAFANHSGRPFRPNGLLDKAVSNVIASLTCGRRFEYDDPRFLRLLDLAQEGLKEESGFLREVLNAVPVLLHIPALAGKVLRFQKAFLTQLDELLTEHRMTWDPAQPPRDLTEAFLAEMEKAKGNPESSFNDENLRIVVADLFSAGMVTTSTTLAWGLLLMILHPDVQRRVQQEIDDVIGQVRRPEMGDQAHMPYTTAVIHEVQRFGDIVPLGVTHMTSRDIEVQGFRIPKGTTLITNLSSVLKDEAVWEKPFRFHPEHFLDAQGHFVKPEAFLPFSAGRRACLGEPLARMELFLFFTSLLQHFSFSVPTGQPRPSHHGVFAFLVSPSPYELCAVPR
Cytochrome P450 2C9 (Homo sapiens), sequence (P11712 whole entry, looked up): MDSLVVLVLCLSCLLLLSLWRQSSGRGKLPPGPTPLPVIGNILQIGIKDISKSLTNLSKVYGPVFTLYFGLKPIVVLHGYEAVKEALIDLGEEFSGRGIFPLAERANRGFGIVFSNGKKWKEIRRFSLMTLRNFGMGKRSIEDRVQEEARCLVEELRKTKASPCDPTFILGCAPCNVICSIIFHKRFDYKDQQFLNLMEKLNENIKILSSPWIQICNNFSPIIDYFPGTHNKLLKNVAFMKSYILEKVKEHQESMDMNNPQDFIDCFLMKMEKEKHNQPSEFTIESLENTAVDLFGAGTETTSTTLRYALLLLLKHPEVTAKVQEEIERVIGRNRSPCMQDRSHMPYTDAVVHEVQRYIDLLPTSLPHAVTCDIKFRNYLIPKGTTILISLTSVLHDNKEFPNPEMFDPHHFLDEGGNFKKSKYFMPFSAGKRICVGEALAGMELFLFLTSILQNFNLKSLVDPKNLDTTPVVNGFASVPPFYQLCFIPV
Thyrotropin-releasing hormone receptor (Homo sapiens), sequence (P34981 whole entry, looked up): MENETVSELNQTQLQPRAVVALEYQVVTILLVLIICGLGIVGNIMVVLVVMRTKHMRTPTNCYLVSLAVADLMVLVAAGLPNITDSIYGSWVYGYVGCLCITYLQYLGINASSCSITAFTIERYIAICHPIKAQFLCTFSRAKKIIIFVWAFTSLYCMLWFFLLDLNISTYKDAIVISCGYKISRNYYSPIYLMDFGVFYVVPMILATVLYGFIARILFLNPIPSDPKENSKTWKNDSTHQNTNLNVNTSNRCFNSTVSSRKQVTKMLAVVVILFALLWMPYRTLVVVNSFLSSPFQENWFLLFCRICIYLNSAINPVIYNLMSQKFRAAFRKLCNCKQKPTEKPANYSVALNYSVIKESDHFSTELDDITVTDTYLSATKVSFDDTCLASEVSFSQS
Nuclear receptor subfamily 1 group I member 2 (Homo sapiens), sequence (O75469 whole entry, looked up): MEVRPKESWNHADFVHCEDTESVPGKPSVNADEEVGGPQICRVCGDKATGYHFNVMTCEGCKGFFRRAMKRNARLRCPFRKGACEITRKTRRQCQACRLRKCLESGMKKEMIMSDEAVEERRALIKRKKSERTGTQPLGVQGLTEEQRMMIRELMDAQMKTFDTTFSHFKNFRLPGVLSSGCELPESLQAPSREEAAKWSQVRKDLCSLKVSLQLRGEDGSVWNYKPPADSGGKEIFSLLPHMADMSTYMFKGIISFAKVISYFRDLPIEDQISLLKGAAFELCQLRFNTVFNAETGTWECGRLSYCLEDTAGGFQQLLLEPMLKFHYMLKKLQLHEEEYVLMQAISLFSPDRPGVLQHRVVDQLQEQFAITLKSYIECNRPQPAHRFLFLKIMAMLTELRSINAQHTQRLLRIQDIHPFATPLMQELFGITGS

Regarding `C=CN1CCCC1=O`, the Potency result in test [1], in test [2], in [3], in [4], in test [5] and in test [6] was “inactive” throughout. The Potency entry in test [8], in test [9], in [10], in [11], in test [12] and in test [13] was “inactive” each time. Besides, the Potency result in [14], in test [15], in [16] and in test [17] was “inactive” in each case. In [7], the outcome was inactive.

With `CCC(Cc1c(I)cc(I)c(N)c1I)C(=O)O` (stereo not given), the Potency result in [1], in test [2], in test [3], in test [4], in test [5] and in test [6] was “inactive” in each case. Moreover, the Potency result in test [8], in test [9], in [10], in test [12], in test [18] and in [13] was “inactive” each time. Further, the Potency entry in [19], in test [20], in test [15] and in test [16] was “inactive” each time. Moreover, in [7], the result was inactive. Further, the Potency is 52.8 µM (active) in test [14]; 30.7 µM (active) and 30.9 µM (active) in [17].

For `Cc1ccc2c(c1)C(=O)OC2=O`, the Potency entry in [1], in test [2], in test [3], in [4], in test [5] and in test [6] was “inactive” each time. Moreover, the Potency entry in [9], in test [10], in test [12], in [18], in test [13] and in [16] was “inactive” throughout. Besides, the Potency result in [17] was “inactive”. Also, the compound was classed as inactive in test [7]. The Potency entry in [15] is “inactive and 6.33 µM (active)”.

As for `Cc1ccc(C(C)(C)C)cc1`, the Potency entry in test [1], in test [2], in [3], in test [4], in [5] and in test [6] was “inactive” in each case. In addition, the Potency result in test [9], in test [10], in [12], in test [18], in test [13] and in test [15] was “inactive” throughout. For the same compound, the Potency entry in [16] and in [17] was “inactive” in each case. In addition, the compound was classed as inactive in [7].

On to `C=CCCCCCCCCCC`, for which the Potency entry in [1], in test [2], in [3], in [4], in test [5] and in [6] was “inactive” throughout. The Potency entry in test [9], in [10], in test [12], in test [18], in test [13] and in test [14] was “inactive” each time. Further, the Potency entry in test [15], in test [16] and in test [17] was “inactive” throughout. Also, in test [7], the result was inactive.

`CC(C)[C@@H]1CC[C@@H](C)CC1=O`: the Potency result in [1], in test [2], in test [3], in test [4], in [5] and in test [6] was “inactive” in each case. Also, the Potency entry in test [10], in test [11], in test [12], in test [18], in test [13] and in test [14] was “inactive” in each case. Also, the Potency result in test [19], in test [20], in test [15] and in test [17] was “inactive” each time. Moreover, the call in test [7] was inactive. Further, in test [16], the Potency was 31.7 µM (active) and inactive.
